Among the data in PubChem BioAssay (EPA / NIEHS) are AC50 and outcome values, retold here.

Inconclusive results are not listed. Activity calls are given as the source filed them. The calls were made as follows, unless noted: active = hit-call score of the fitted dose curve at least 0.9, where 1 is the maximum; inactive = score below 0.9.

Test [1] in a line: ATG_PBREM_CIS: Attagene CIS-FACTORIAL HepG2 Assay for human Phenobarbital-responsive Enhancer Module (PBREM) (AID 2282955). The settings on record: HepG2 PBREM cis-reporter, Attagene multiplexed transcription; actives raise or lower the signal. In short, it runs like this:
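After a 24 h incubation with test chemical, transfected HepG2 cells yield total RNA; reporter-specific RT-PCR products are fluorescently labelled, HpaI-digested and resolved by capillary electrophoresis against ROX size standards.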

Test [2] deals with Paired box protein Pax-6 (Homo sapiens) (UniProt P26367). Description: ATG_Pax6_CIS: Attagene CIS-FACTORIAL HepG2 Assay for human Paired Box 6 (PAX6) (AID 2282956). The settings on record: HepG2 CIS-FACTORIAL PAX6 reporter transcription, RNA readout; actives raise or lower the signal. In short, it runs like this: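 Readout: reporter transcript fluorescence after RT-PCR and capillary electrophoresis. Cells: HepG2, transiently transfected with cis-regulated MRTUs. Exposure 24 h. Gain or loss of signal fitted bidirectionally relative to DMSO.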

The nature of test [3]: ATG_PXRE_CIS: Attagene CIS-FACTORIAL HepG2 Assay for human Pregnane X Receptor Element (PXRE) (AID 2282957). The settings on record: HepG2 Attagene CIS-FACTORIAL PXRE reporter, mRNA; actives raise or lower the signal. In short, it runs like this:
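Using HepG2 transfected with multiple reporter transcription units, endogenous factor-driven transcription was scored as reporter mRNA after 24 h exposure.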

The nature of test [4]: ATG_PPRE_CIS: Attagene CIS-FACTORIAL HepG2 Assay for human Peroxisome Proliferator-activated Response Element (PPRE) (AID 2282958). As to conditions: HepG2 PPRE cis-element reporter, Attagene transcription factor profiling; actives raise or lower the signal. Summed up: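 Multiplexed reporter transcription units under cis-regulatory promoters were transfected into HepG2 cells to capture endogenous factor activity. A 24 h incubation preceded RNA isolation and fluorescent RT-PCR fragment analysis.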

Test [5] can be described thus: ATG_RORE_CIS: Attagene CIS-FACTORIAL HepG2 Assay for human RAR-related Orphan Receptor Element (RORE) (AID 2282959). The settings on record: HepG2 Attagene cis-factorial RORE reporter, mRNA; actives raise or lower the signal. In short, it runs like this:
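Fluorescence intensity of reporter-specific cDNA fragments, separated by capillary electrophoresis, gives the signal. Source: HepG2 liver cells transiently transfected with cis-element reporters and exposed 24 h; DMSO-normalized bidirectional fit.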

Test [6] in a line: ATG_Sox_CIS: Attagene CIS-FACTORIAL HepG2 Assay for human SRY-box transcription factor (SOX) (AID 2282960). As to conditions: HepG2 Attagene cis-factorial SOX reporter, mRNA; actives raise or lower the signal. In short, it runs like this:
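After 24 h of chemical treatment, transfected HepG2 reporter cells are lysed for total RNA. Transcript levels come from RT-PCR with labelled primer extension and capillary electrophoresis, analysed bidirectionally versus DMSO.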

Test [7] concerns the target Transcription factor Sp1 (Homo sapiens) (UniProt P08047). Description: ATG_Sp1_CIS: Attagene CIS-FACTORIAL HepG2 Assay for human Specificity Protein 1 (Sp1) (AID 2282961). The settings on record: HepG2 Sp1 cis-reporter transcription, actives raise or lower the signal. Summed up: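 Sp1-driven reporter mRNA, read as capillary electrophoresis fluorescence after RT-PCR, in transiently transfected HepG2 cells dosed for 24 h; signal change in either direction relative to DMSO.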

A short description of test [8]: ATG_SREBP_CIS: Attagene CIS-FACTORIAL HepG2 Assay for human Sterol Regulatory Element Binding (SREBP) (AID 2282962). The settings on record: HepG2 Attagene cis-factorial SREBP reporter, mRNA; actives raise or lower the signal. Summed up: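 Readout: fluorescent reporter-transcript peaks resolved by capillary electrophoresis after RT-PCR. Cells were human HepG2 carrying transfected cis-promoter reporter constructs, dosed for 24 h. Gain or loss of signal was fitted against DMSO controls.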

Test [9] concerns the target Signal transducer and activator of transcription 3 (Homo sapiens) (UniProt P40763). Description: ATG_STAT3_CIS: Attagene CIS-FACTORIAL HepG2 Assay for human Signal Transducer and Activator of Transcription 3 (STAT3) (AID 2282963). The settings on record: HepG2, Attagene cis-factorial STAT3 reporter transcription; actives raise or lower the signal. Summed up:
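Readout: fluorescent reporter mRNA fragments resolved by capillary electrophoresis. Setup: HepG2 transfected with MRTUs reporting endogenous transcription-factor activity, dosed 24 h. Gain or loss of signal fitted bidirectionally against DMSO control.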

Test [10] can be described thus: ATG_TA_CIS: Attagene CIS-FACTORIAL HepG2 Assay for human TA Basal Promoter (AID 2282964). As to conditions: HepG2 Attagene CIS-factorial TA basal promoter reporter; actives raise or lower the signal. In short, it runs like this:
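Steps: transfect HepG2 with MRTUs; dose 24 h; isolate RNA, DNase-treat, reverse-transcribe; PCR and FAM-label reporter cDNA; digest with HpaI 2h at 37 C; run capillary electrophoresis. Activity fitted both directions against DMSO.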

A short description of test [11]: ATG_TCF_b_cat_CIS: Attagene CIS-FACTORIAL HepG2 Assay for human T-Cell-Factor with beta-catenin (TCF/b-cat) (AID 2282965). As to conditions: HepG2 TCF/beta-catenin cis-reporter transcription, actives raise or lower the signal. In short, it runs like this: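 Cells of the HepG2 line carry transiently transfected reporter units whose promoters respond to endogenous factors. Twenty-four hours post-dosing, reporter mRNA induction is measured by fluorescent RT-PCR and capillary electrophoresis, with DMSO as baseline.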

Test [12] is described as follows: ATG_TAL_CIS: Attagene CIS-FACTORIAL HepG2 Assay for human TAL Basal Promoter (AID 2282966).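 Also: background control endpoint measuring basal TAL promoter reporter mRNA not a specific factor.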 As to conditions: HepG2 Attagene cis-factorial TAL promoter reporter; actives raise or lower the signal. In short, it runs like this:
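After 24 hours of chemical exposure, transfected HepG2 cells yielded RNA that was converted to 6-FAM-labelled, HpaI-digested reporter fragments for capillary electrophoresis. Values derive from bidirectional fitting against DMSO controls.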

Test [13] in a line: ATG_TGFb_CIS: Attagene CIS-FACTORIAL HepG2 Assay for human Transforming Growth Factor (TGF) (AID 2282967). As to conditions: HepG2 Attagene CIS TGFb reporter, mRNA transcription; actives raise or lower the signal. Summed up: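 Cells were dosed for 24 hours, after which total RNA was reverse-transcribed and reporter sequences amplified, labeled and sized by capillary electrophoresis. Activity was fitted in both directions against DMSO.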

The nature of test [14]: ATG_VDRE_CIS: Attagene CIS-FACTORIAL HepG2 Assay for human Vitamin D Receptor Element (VDRE) (AID 2282968). The settings on record: HepG2 VDRE cis-reporter transcription, actives raise or lower the signal. In short, it runs like this: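 Transient MRTU transfection of HepG2, 24 h compound exposure. Readout: reporter transcripts via RT-PCR and capillary electrophoresis, fluorescence. Bidirectional fit vs DMSO.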

Test [15] has as its target Nuclear receptor subfamily 1 group I member 3 (Homo sapiens) (UniProt Q14994). Description: ATG_CAR_TRANS: Attagene TRANS-FACTORIAL HepG2 Assay for human Constitutive Androstane Receptor (CAR) (AID 2282969; active = hit-call score of the fitted dose curve at least 0.9, where 1 is the maximum;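 also: activators raise reporter mRNA above DMSO so AC50 marks induction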). The settings on record: HepG2 Attagene TRANS-FACTORIAL CAR reporter. In short, it runs like this: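 Transiently transfected HepG2, multiplex TRANS reporters (CAR-Gal4 chimera driving GAL4-UAS reporter). 24 h dosing. Readout: reporter transcript by RT-PCR + capillary electrophoresis, fluorescence intensity; positive direction vs DMSO.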

For test [16], the target named is Steroid hormone receptor ERR1 (Homo sapiens) (UniProt P11474). Description: ATG_ERRa_TRANS: Attagene TRANS-FACTORIAL HepG2 Assay for human Estrogen-Related Receptor alpha (ERRa) (AID 2282971; active = hit-call score of the fitted dose curve at least 0.9, where 1 is the maximum). The settings on record: HepG2 Attagene TRANS reporter, ERRa transactivation. Summed up:
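Reporter transcript induction was quantified by RT-PCR and capillary electrophoresis of FAM-labelled, HpaI-cut products after 24 h treatment of HepG2 cells carrying transiently transfected GAL4-UAS reporter units and an exogenous ERRa-Gal4 fusion; activity scored as increase over DMSO.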

Test [17] deals with X-box-binding protein 1 (Homo sapiens) (UniProt P17861). Description: ATG_Xbp1_CIS: Attagene CIS-FACTORIAL HepG2 Assay for human X-box Binding Protein 1 (XBP1) (AID 2282972). As to conditions: HepG2 XBP1 cis-element reporter, Attagene multiplex; actives raise or lower the signal. Summed up: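 Read-out: fluorescent reporter mRNA fragments resolved by capillary electrophoresis after RT-PCR. Human HepG2 liver cells carried transfected cis-promoter reporter units and were exposed to chemicals for 24 hours. Gain or loss of signal fitted relative to DMSO baseline.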

Test [18] in a line: ATG_M_19_TRANS: Attagene TRANS-FACTORIAL HepG2 Assay for M19 Transcription Factor (Internal Marker) (AID 2282974; active = hit-call score of the fitted dose curve at least 0.9, where 1 is the maximum). The settings on record: HepG2 Attagene TRANS-FACTORIAL M19 internal marker reporter. Summed up:
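Measured here: internal-marker reporter transcript from HepG2 cells transfected with MRTUs, harvested at 24 h. cDNA PCR products were 6-FAM labelled by primer extension, cut with HpaI for 2 h at 37 C, and resolved by CE.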

In test [19] the target is Estrogen receptor (Homo sapiens) (UniProt P03372). Description: ATG_ERa_TRANS: Attagene TRANS-FACTORIAL HepG2 Assay for human Estrogen Receptor alpha (ERa) (AID 2282970; active = hit-call score of the fitted dose curve at least 0.9, where 1 is the maximum). The settings on record: HepG2 Attagene TRANS ERa GAL4 reporter, mRNA. In short, it runs like this:
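Liver-derived HepG2 cells expressing chimeric nuclear receptor-Gal4 proteins from transient transfection were exposed for 24 hours. Gain of reporter mRNA signal versus DMSO, read by capillary electrophoresis of FAM-labelled PCR products, was recorded.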

Sequence of Transcription factor Sp1 (Homo sapiens) (P08047 whole entry, looked up): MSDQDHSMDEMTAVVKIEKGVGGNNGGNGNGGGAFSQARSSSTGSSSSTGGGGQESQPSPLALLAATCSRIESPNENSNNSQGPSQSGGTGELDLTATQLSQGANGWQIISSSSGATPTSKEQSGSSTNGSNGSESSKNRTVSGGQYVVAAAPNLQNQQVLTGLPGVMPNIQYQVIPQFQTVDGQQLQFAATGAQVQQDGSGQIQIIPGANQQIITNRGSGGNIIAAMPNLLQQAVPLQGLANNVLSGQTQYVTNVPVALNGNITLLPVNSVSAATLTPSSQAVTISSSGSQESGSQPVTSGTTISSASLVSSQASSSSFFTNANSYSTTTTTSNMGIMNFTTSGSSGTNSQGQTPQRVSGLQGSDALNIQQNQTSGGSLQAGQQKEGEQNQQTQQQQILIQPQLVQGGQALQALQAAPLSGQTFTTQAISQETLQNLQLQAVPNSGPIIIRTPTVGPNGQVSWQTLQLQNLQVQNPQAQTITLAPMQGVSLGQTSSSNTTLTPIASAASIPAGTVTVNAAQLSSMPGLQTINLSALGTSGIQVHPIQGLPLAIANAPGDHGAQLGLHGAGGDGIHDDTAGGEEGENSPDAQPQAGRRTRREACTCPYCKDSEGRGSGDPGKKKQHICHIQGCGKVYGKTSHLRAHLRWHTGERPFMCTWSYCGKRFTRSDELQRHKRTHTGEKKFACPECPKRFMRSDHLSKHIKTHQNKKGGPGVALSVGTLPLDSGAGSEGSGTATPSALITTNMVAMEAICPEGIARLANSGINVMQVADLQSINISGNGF
Sequence of X-box-binding protein 1 (Homo sapiens) (P17861 whole entry, looked up, the tested form may be a part): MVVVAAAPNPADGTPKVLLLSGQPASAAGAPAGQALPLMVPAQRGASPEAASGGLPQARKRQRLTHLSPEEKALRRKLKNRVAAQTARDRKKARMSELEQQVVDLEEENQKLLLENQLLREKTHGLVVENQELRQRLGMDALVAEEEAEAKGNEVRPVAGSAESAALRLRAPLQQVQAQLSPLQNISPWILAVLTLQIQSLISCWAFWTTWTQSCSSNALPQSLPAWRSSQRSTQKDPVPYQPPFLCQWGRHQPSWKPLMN
Sequence of Paired box protein Pax-6 (Homo sapiens) (P26367 whole entry, looked up): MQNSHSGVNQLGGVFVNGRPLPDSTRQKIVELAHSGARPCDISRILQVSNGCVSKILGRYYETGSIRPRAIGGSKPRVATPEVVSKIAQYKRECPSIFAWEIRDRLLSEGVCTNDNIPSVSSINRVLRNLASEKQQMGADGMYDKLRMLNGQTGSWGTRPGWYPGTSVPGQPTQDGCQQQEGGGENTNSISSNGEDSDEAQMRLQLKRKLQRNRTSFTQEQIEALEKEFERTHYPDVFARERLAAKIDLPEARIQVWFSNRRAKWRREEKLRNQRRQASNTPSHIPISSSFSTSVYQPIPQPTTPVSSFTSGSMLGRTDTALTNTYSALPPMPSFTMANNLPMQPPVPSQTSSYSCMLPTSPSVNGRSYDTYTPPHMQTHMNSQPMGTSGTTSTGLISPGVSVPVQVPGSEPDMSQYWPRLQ
Sequence of Signal transducer and activator of transcription 3 (Homo sapiens) (P40763 whole entry, looked up, the tested form may be a part): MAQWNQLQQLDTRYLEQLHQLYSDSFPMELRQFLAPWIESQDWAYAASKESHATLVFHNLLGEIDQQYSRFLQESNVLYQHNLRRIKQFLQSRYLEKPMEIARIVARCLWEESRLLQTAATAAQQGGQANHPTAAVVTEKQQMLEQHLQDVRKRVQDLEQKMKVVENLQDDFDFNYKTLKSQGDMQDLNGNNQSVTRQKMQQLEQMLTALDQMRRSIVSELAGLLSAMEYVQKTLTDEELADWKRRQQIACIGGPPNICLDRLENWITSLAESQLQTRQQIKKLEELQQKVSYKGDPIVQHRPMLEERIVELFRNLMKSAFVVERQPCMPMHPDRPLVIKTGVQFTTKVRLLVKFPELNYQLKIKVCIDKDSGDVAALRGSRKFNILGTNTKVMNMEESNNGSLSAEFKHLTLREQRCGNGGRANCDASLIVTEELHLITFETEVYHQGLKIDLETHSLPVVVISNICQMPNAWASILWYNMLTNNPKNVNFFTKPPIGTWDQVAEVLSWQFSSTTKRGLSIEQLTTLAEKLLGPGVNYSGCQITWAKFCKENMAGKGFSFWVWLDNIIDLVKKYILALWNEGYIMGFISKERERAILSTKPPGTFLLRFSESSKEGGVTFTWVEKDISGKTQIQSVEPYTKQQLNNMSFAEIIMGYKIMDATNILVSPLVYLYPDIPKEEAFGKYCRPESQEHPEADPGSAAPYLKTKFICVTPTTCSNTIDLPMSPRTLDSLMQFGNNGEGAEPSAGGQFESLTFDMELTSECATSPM
Sequence of Steroid hormone receptor ERR1 (Homo sapiens) (P11474 whole entry, looked up, the tested form may be a part): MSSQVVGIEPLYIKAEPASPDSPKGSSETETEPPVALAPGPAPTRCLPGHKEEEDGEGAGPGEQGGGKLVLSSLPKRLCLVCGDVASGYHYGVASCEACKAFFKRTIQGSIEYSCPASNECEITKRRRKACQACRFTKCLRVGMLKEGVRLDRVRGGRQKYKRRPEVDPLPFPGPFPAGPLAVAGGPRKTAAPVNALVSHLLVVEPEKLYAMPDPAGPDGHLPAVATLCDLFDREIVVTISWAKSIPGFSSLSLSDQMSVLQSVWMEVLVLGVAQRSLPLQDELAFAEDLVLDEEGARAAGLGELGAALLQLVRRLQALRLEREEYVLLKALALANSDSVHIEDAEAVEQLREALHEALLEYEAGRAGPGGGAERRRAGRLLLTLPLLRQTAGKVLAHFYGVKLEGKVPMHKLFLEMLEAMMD
Sequence of Nuclear receptor subfamily 1 group I member 3 (Homo sapiens) (Q14994 whole entry, looked up, the tested form may be a part): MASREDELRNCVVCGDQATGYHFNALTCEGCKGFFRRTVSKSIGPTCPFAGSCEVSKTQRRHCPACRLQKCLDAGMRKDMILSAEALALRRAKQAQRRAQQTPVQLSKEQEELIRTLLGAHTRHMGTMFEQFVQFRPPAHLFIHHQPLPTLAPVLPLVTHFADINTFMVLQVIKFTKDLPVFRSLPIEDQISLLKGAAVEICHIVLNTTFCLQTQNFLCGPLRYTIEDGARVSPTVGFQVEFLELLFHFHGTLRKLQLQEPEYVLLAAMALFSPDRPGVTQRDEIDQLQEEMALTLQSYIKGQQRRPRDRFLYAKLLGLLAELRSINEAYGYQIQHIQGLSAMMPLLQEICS
Sequence of Estrogen receptor (Homo sapiens) (P03372 whole entry, looked up, the tested form may be a part): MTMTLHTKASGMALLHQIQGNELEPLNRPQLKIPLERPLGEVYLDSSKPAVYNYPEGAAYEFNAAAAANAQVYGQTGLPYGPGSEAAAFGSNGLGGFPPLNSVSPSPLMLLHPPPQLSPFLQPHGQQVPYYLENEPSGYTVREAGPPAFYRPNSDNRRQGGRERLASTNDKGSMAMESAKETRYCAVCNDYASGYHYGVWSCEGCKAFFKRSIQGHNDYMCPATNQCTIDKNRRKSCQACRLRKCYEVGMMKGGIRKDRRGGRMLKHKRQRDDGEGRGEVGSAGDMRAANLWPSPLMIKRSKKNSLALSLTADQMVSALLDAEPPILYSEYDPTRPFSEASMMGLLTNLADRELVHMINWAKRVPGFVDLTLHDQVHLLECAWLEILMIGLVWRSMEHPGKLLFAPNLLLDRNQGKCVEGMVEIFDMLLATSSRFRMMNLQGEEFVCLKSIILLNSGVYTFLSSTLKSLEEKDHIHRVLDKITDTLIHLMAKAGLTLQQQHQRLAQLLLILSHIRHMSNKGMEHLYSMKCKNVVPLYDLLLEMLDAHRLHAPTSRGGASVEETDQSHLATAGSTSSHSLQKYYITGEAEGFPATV

On to `O=C(Nc1ccccc1-c1ccc(Cl)cc1)c1cccnc1Cl`, for which the AC50 in [1] is 17.7 µM (active); in test [3], 4.77 µM (active); in test [7], 19.8 µM (active); in test [14] it was 13.7 µM (active). For the same compound, the call in test [2], in [4], in test [5], in test [6], in [8] and in test [9] was inactive. The call in test [10], in test [11], in [12], in test [13], in test [15] and in test [16] was inactive. Also, the result in test [17] was inactive.
Turning to `CC(C)=CC1C(C(=O)OCc2coc(Cc3ccccc3)c2)C1(C)C` (stereo not given), the compound was classed as inactive in test [2], in test [5], in [6], in test [7], in [8] and in test [9]. Besides, the result in [10], in test [11], in test [12], in [13], in test [15] and in [17] was inactive. Further, the call in test [18] was inactive. Also, the figures for the concentration at half-maximal activity (AC50) in test [3], in test [4] and in [14] were 5.63 µM (active), 11.2 µM (active) and 14.5 µM (active), respectively.
Consider `N#Cc1c[nH]cc1-c1cccc2c1OC(F)(F)O2`, for which the compound was classed as inactive in test [2], in test [5], in test [7], in [8], in [9] and in test [10]. Further, the compound was classed as inactive in test [11], in test [12], in [13], in test [16] and in test [18]. The half-maximal activity concentration (AC50) was 11.6 µM (active) in [3]; 13.2 µM (active) in test [4]; 3.85 µM (active) in test [6]; 17.5 µM (active) in test [14]; 4.63 µM (active) in test [17].
Take `COP(=S)(OC)SCn1nnc2ccccc2c1=O`: the AC50 in test [1] is 36.3 µM (active); in test [3], 5.87 µM (active); in test [5], 31 µM (active); in test [7], 32.5 µM (active); in test [14] it was 10.3 µM (active); in test [19] it was 45.4 µM (active). Further, the AC50 in [17] was 18.7 µM (active). Besides, the compound was called inactive in test [2], in test [4], in [6], in test [9], in [10] and in [11]. In addition, the compound was classed as inactive in test [12], in test [13] and in test [18].
